Results reported in PubChem BioAssay AID2314 (National Center for Advancing Translational Sciences (NCATS), 2010).
Screen size: about 300,000 compounds; about 37,000 (12%) were called active. Many of the other results were omitted from the sample, so actives are more common in it than they were. A number with no mark means an inactive call. Rule as the data show it: active = max response mostly above about 13% (no sharp cut-off); inactive = mostly below about 14%.

assay: Cycloheximide Counterscreen for Small Molecule Inhibitors of Shiga Toxin; conditions: cell reporter, cycloheximide protein synthesis inhibition counterscreen; active compounds read high; also: read at 38.3 µM for the half of the compounds with a filed dose; 0% is about no effect

Row | Compound | max response
1 | O=c1[nH]c(SCc2cccc(F)c2)nc2ccccc12 | 0.0734%
2 | Cc1cc(C)nc(Nc2n[nH]c(-c3ccccc3N)n2)n1 | 52% (active)
3 | COc1ccc(OC)c(S(=O)(=O)Nc2cccc(-c3ccc4nncn4n3)c2)c1 | -3.34%
4 | O=C(CNC(=O)c1cccnc1)N/N=C/c1cc(Br)c(O)c(Br)c1 | -1.81%
5 | CC(C)C(OC(=O)c1cccs1)C(=O)NC1CCCCC1 (stereo not given) | -1.99%
6 | COc1ccc(CC(=O)Nc2ccc(-c3nnc(-c4ccccc4)o3)cc2)cc1 | 10.6% (active)
7 | COc1ccc(-n2nc(C(=O)Nc3cc(OC)c(OC)c(OC)c3)c3ccccc3c2=O)c(OC)c1 | 7.65%
8 | CN(CC(=O)Nc1c(Cl)cccc1Cl)C(=O)c1ccncc1 | -0.763%
9 | CCN(CC(=O)Nc1ccc(C)c(S(=O)(=O)N(C)C)c1)Cc1ccccc1 | 10.7%
10 | Cc1cc(Cl)ccc1OCc1nc(-c2ccncc2)no1 | 35.5% (active)
11 | COc1ccc(NC(=O)CC(NC(C)c2ccccc2)C(=O)O)cc1 (stereo not given) | -3.91%
12 | COc1cc(NC(=O)c2ccc(-c3csc(C)n3)cc2)c(OC)cc1Cl | -4.02%
13 | CC(=NCc1ccc2c(c1)OCO2)c1c(O)[nH]c(=O)[nH]c1=O | -1.94%
14 | CC(Sc1nnnn1C)C(=O)NC(=O)NC1CCCCC1 (stereo not given) | 0.707%
15 | CCOc1ccc(C(=O)Nc2c3c(nn2-c2ccccc2)CS(=O)(=O)C3)cc1 | -1.43%
16 | Cc1ccc2c(=O)oc(N(C)C)nc2c1 | -3.11%
17 | O=C(O)/C=C/c1cn(-c2ccccc2)nc1-c1cccs1 | 20.8% (active)
18 | Cc1ccc(-c2noc(CSc3nnc(-c4cccs4)n3C)n2)cc1 | 5.33%
19 | O=C1OCCN1C(=O)[C@H]1[C@H](c2ccc(Cl)cc2)C(c2cccc(Cl)c2)=NN1c1ccc(Br)cc1 | 1.68%
20 | CCN(C(=O)C1CCCN(c2nc(-c3ccc(OC)cc3)no2)C1)c1ccc(OC)cc1 (stereo not given) | -1.83%
21 | CCN(CC)S(=O)(=O)c1cccc(C(=O)Nc2ccccc2)c1 | 17.1% (active)
22 | Cc1ccc(-n2c(SCC(=O)Nc3ccc4c(c3)OCO4)nnc2-c2ccccn2)cc1 | -4.03%
23 | CCc1nonc1NC(=O)c1oc2ccc(Cl)cc2c1C | -1.57%
24 | O=C(CCc1nnc2ccc(NCc3ccco3)nn12)Nc1cc(F)ccc1F | -2.19%
25 | Cc1ccc(S(=O)(=O)N2CCC3(CC2)OCCO3)c(C)c1 | -3.35%
